Holding throughout (assay): NCI-60 one-dose screen, 48 h (100 = growth as untreated, 0 = no growth, -100 = all killed)
Holding throughout (settings): 10 µM unless noted

For assay [1], the system named is NCI-H23 lung.
For assay [2], the system named is NCI-H226 lung.
The subject of assay [3] is NCI-H322M lung.
In assay [4] the test system is HOP-62 NSCLC.
Assay [5] concerns NCI-H460 lung.
In assay [6] the test system is HOP-92 NSCLC.
Assay [7] concerns NCI-H522 lung.
For assay [8], the system named is A549/ATCC NSCLC.
Assay [9] relates to 786-0 renal.
Assay [10] concerns COLO 205 colon.

About 83,000 compounds went through this panel and 20% of them were active in at least one assay; those are over-represented in the sample as a whole.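 Assay: single dose, 48 h. Readout: percent growth (0 = no net growth; negative = cell death). Active: <10.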 Values without a mark were called inactive. The source made the active and inactive calls.

With `CCCCCOc1ccc(/C=N/Nc2cc(C)nc3ccc(Cl)cc23)cc1`, the growth in [1] is 62.5%; in assay [2], 88%; in assay [3], 44.3%; in assay [4] it was 29.7%; in assay [5], -63.1% (active); in assay [6], 56.7%. Moreover, the growth in assay [7] is -30.6% (active); in assay [8], -8.41% (active); in [9], -85.2% (active); in assay [10] it was -55.9% (active).
Turning to `COc1ccc(-c2cnc3c(-c4cccc5ncccc45)cnn3c2)cc1`, the growth in assay [1] is 50%; in assay [2], 0.736% (active); in assay [3], 42.7%; in assay [4], 4.66% (active); in [5], 33.9%; in [6], 24.9%. For the same molecule, the growth in assay [7] is 32.8%; in [8] it was 27.2%; in [9] it was 18.3%; in [10] it was 88.5%.
Consider `COc1ccc2[nH]c(O)c(/C=c3/cc4c(c(-c5ccc(F)cc5)n3)=Nc3ccccc3-4)c2c1`, for which the growth is 67.9% in assay [1]; 76.3% in assay [2]; 94% in [3]; 95.5% in [4]; 41.5% in [5]; 66.7% in [6]. The growth in [7] was 68.5%; in assay [8] it was 75.8%; in assay [9], 97.6%; in [10] it was 96.6%.
For the molecule `OCc1cnc2ccccc2c1NC1CCCCCC1`, the growth in [1] was 77.4%; in assay [2], 80.4%; in assay [3], 89.3%; in assay [4] it was 95.8%; in assay [5], 93.1%; in [6], 83.6%. In addition, the growth in assay [7] is 61.7%; in [8], 84.6%; in assay [9], 101%; in assay [10] it was 110%.
Turning to `COCc1cnccc1NC1CCCCCC1`, the growth in [1] is 103%; in assay [2], 95.7%; in assay [3], 98.6%; in assay [4], 99.9%; in assay [5], 108%; in assay [6] it was 91.2%. In addition, the growth was 89.9% in assay [7], 96.3% in assay [8], 106% in assay [9] and 121% in assay [10].
Consider `O=C(N/N=C/c1ccc(Oc2ccccc2)cc1)c1cnn2c1NC(c1ccccc1)C2` (stereo not given), for which the growth in [1] was 61.2%; in [2] it was 89.2%; in [3], 32.2%; in [4], 33.6%; in assay [5], 1.16% (active); in assay [6], 74.2%. Further, the growth in assay [7] is 51.3%; in [8], 8.65% (active); in [9] it was 41%; in assay [10], 51.6%.
In the case of `COc1cc(C(=O)Nc2cc3c(cc2Oc2cc(C)cc(C)c2)C(=O)N(C)[C@@H](CC(=O)N(C)O)C(=O)N3)c(Br)c(OC)c1OC`, the growth in assay [1] was -20.4% (active); in [2], -17.2% (active); in assay [3] it was -32.5% (active); in assay [4], -15.7% (active); in assay [5], -14.7% (active); in [6] it was -16.4% (active). Moreover, the growth in [7] is -43.1% (active); in assay [8] it was -4.48% (active); in assay [9], -38.5% (active); in [10] it was -17.9% (active).
`CCCCCCCC(=O)OCC/C=C/C1OC1C1OC(=O)/C=C\C=C\C(=O)N(C(C)=O)C(=O)/C=C(/C)CCC2OC2C1OC(=O)NC(C)=O` (stereo not given): the growth was 84.6% in [1]; 81.1% in assay [2]; 111% in assay [3]; 79.8% in assay [4]; 82.4% in assay [5]; 53.3% in assay [6]. Besides, the growth was 57.1% in assay [7], 95.1% in [8], 21.3% in [9] and 62.3% in assay [10].
`O=C1Nc2cc(-c3cccc(O)c3)ccc2/C1=C/c1ccc[nH]1`: the growth is 4.68% (active) in assay [1]; 73.9% in [2]; 21.8% in assay [3]; 14% in [4]; 4.52% (active) in assay [5]; 30.9% in assay [6]. The growth is 3.76% (active) in [7], 17.7% in assay [8], 15% in assay [9] and 83.7% in assay [10].
`O=C1c2ccc3c4c(ccc(c24)C(=O)N1CCCNCc1ccccc1)C(=O)N(CCCNCc1ccccc1)C3=O`: the growth in [1] is -72.9% (active); in assay [2], -54.1% (active); in assay [3], -37.8% (active); in assay [4], -38.5% (active); in assay [5], -73.1% (active); in [6], -12.5% (active). In addition, the growth is -91.2% (active) in [7], -91.1% (active) in [8], -46.3% (active) in assay [9] and -43.3% (active) in [10].
With `COc1cc2nc(-c3ccc(Cl)cc3)cc(OCCCN3CCC(O)CC3)c2cc1OC`, the growth was 76.1% in [1]; 3.82% (active) in assay [2]; 58.3% in assay [3]; 63.2% in [4]; 23.8% in [5]; 38.1% in [6]. Also, the growth in assay [7] was 33.4%; in assay [8], 34.9%; in assay [9] it was 75.2%; in [10], 23.8%.
Consider `C=C(C)[C@@H]1CC[C@]2(C(=O)N3CCN(C)CC3)CC[C@]3(C)[C@H](CC[C@@H]4[C@@]5(C)CC[C@H](O)C(C)(C)[C@@H]5CC[C@]43C)[C@@H]12`, for which the growth is -14.5% (active) in [1]; 129% in [2]; 10.4% in [3]; 55.6% in assay [4]; -69.5% (active) in [5]; 14.5% in [6]. The growth in [7] was -89.6% (active); in assay [8], -82.4% (active); in assay [9] it was -95.1% (active); in [10], -69.2% (active).
`CN1CCC(=C(c2ccccc2)c2ccccc2)C(c2ccccc2)C1` (stereo not given): the growth in assay [1] was 88.1%; in assay [2], 96.3%; in assay [3], 96.7%; in assay [4] it was 101%; in assay [5] it was 103%; in assay [6], 82.8%. Moreover, the growth in assay [7] was 85.2%; in [8], 90.8%; in assay [9], 95.1%; in assay [10], 83%.
With `NC(=S)N1N=C(c2ccccc2)CC1c1cn(-c2ccccc2)nc1-c1ccc(OCc2ccccc2)cc1` (stereo not given), the growth was 104% in assay [1]; 98.4% in [2]; 94.9% in assay [3]; 101% in [4]; 106% in assay [5]; 80% in assay [6]. The growth in assay [7] is 83.5%; in assay [8], 91.7%; in [9], 98.4%; in assay [10] it was 115%.
With `C#Cc1cccc(NC(=O)Nc2cccc(NC(=O)CCl)c2)c1`, the growth in assay [1] was -82.8% [8.25 µM] (active); in assay [2], -12.1% [8.25 µM] (active); in assay [3] it was 88.9% [8.25 µM]; in assay [4], 36.1% [8.25 µM]; in assay [5], -32.2% [8.25 µM] (active); in assay [6], -53.1% [8.25 µM] (active). Further, the growth was -37.5% [8.25 µM] (active) in [7], 56.8% [8.25 µM] in assay [8], -65.1% [8.25 µM] (active) in assay [9] and -51.3% [8.25 µM] (active) in assay [10].
With `O=[N+]([O-])c1cc(Br)c2cccc3c2c1CC3`, the growth was 106% in [1]; 103% in assay [2]; 106% in [3]; 118% in assay [4]; 106% in assay [5]; 97.1% in assay [6]. Further, the growth was 108% in [7], 98.5% in assay [8], 96.5% in assay [9] and 118% in assay [10].
In the case of `N#C/C(=C\c1cccc(C#N)c1)c1ccccc1`, the growth is 101% in assay [1]; 105% in [2]; 104% in assay [3]; 92.9% in [4]; 104% in assay [5]; 120% in assay [6]. The growth was 95.6% in [7], 88.8% in assay [8], 105% in assay [9] and 104% in assay [10].
In the case of `CCCCOc1ccc(/C=N/Nc2cc(C)nc3ccc(Br)cc23)cc1`, the growth in assay [1] is 74.9%; in [2], 90.2%; in [3] it was 76.9%; in assay [4], 82.5%; in [5], -34.6% (active); in assay [6] it was 68%. Moreover, the growth is 76.9% in assay [7], 34.5% in [8], -83.7% (active) in assay [9] and -58.5% (active) in assay [10].
On to `COc1ccc(/C=C2\COc3ccc(-c4ccccc4)cc3C2=O)c(OC)c1`, for which the growth in [1] is 77.9%; in assay [2], 86.6%; in assay [3], 90.2%; in assay [4] it was 120%; in assay [5] it was 83.4%; in assay [6] it was 109%. Moreover, the growth was 39.7% in assay [7], 90.9% in assay [8], 83.2% in assay [9] and 124% in assay [10].
As for `CCCCN1C=CCN(CCCC)C1`, the growth in assay [1] was 65.4%; in assay [2], 82.9%; in [3] it was 75%; in assay [4], 84.1%; in assay [5] it was 50.1%; in [6], 50.2%. Also, the growth is 47.7% in [7], 66.7% in assay [8], 73.9% in assay [9] and 30.4% in assay [10].
For `CC(C)(C)c1cc(/C=N/NC(=O)c2ccccc2NC(=O)c2cccs2)c(O)c(C(C)(C)C)c1`, the growth in [1] is 48.6%; in assay [2], 55.1%; in assay [3], 39.1%; in [4] it was 20.7%; in assay [5] it was -11% (active); in assay [6] it was 75.4%. The growth in [7] was 27.8%; in assay [8] it was 12.8%; in assay [9], 18.4%; in assay [10] it was 4.49% (active).
For `CCN(CC)c1ccc(/C=N/NC(=O)CSc2nc3ccccc3c(=O)n2Cc2ccc(S(N)(=O)=O)cc2)c(O)c1`, the growth in assay [1] is 39.6%; in assay [2], 31.1%; in assay [3], 27.1%; in assay [4], 21.2%; in assay [5], 6.78% (active); in assay [6], 58.4%. Also, the growth in assay [7] was -26.1% (active); in assay [8], 29%; in [9], 32.6%; in [10] it was -2.18% (active).
In the case of `O=C(Cn1c(C(=O)c2ccccc2)nc2ccccc21)c1ccc(F)cc1`, the growth in assay [1] was 67.3%; in assay [2] it was 84%; in assay [3], 75%; in assay [4], 78.2%; in assay [5] it was 98.6%; in assay [6] it was 77.3%. In addition, the growth in assay [7] is -9.34% (active); in [8], 79.3%; in assay [9], 75.9%; in assay [10], 119%.
Consider `Cn1c2ccccc2c2c3c(c4c5ccccc5n(C)c4c21)C(=O)OC3`, for which the growth is 97.6% in assay [1]; 80.9% in [2]; 87.6% in assay [3]; 90.8% in assay [4]; 97.6% in [5]; 95.6% in assay [6]. The growth was 88.8% in assay [7], 104% in assay [8], 102% in assay [9] and 107% in [10].
With `C[C@H]1[C@H](C)CC[C@]2(C(=O)Nc3ccc4ncccc4c3)CC[C@]3(C)C(=CC[C@@H]4[C@@]5(C)CCCNC(C)(C)[C@@H]5CC[C@]43C)[C@H]12`, the growth in [1] is 51%; in assay [2], 110%; in assay [3], 63.1%; in assay [4], 95.2%; in assay [5] it was -79.8% (active); in assay [6] it was 60.2%. For the same molecule, the growth in assay [7] is 9.94% (active); in assay [8], -92.1% (active); in assay [9], -96.2% (active); in [10], -82.7% (active).
As for `Cc1nn(-c2ccccc2)c(Cl)c1/C=C/C(=O)c1ccc(F)cc1`, the growth is 94.6% in assay [1]; 85.8% in assay [2]; 91.2% in assay [3]; 89.5% in [4]; 98% in assay [5]; 88.1% in assay [6]. The growth in [7] was 69.4%; in assay [8] it was 83.8%; in assay [9], 12.6%; in assay [10], 105%.

(Values after PubChem BioAssay (NCI).)
